# Measured values: publication PMC8384837, “Expanding the binding specificity for RNA recognition by a PUF domain”
# Substitutions are numbered along the chain they refer to.
# What was measured:
# Test in all cases: yeast three-hybrid, YBZ-1, SC-Leu-His + 0.5 mM 3-AT, 4 days
# Conditions in all cases: tags: N-Gal4 AD-HA kept; label: inside an RPR1-promoter hybrid RNA with tandem MS2 sites; ssRNA
# PUM1 PUF domain R5-HLK = PUM1 PUF domain R5-HLK (Homo sapiens, UniProt Q14671 828-1176, C1007H;R1008L;Q1011K)
# Method in brief: (§1)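 The interaction score is the log change in how often each variant appears, from input to selection. Frequencies came from PCR-amplified, Illumina-sequenced repeat regions of Pumilio-1 PUF domain libraries grown in strain YBZ-1 (LexA–MS2 coat fusion, HIS3 reporter) alongside matching RNA elements. Input plates were SC-Leu and selection plates were SC-Leu-His + 0.5 mM 3-AT, each for four days, and the log2 calculation used a pseudocount of 1 where a variant was absent.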
# PUM1 PUF domain R5-RAA = PUM1 PUF domain R5-RAA (Homo sapiens, UniProt Q14671 828-1176, C1007R;R1008A;Q1011A)
# Method in brief: as §1
# PUM1 PUF domain R5-NAG = PUM1 PUF domain R5-NAG (Homo sapiens, UniProt Q14671 828-1176, C1007N;R1008A;Q1011G)
# Method in brief: as §1
# PUM1 PUF domain R2-RRQ = PUM1 PUF domain R2-RRQ (Homo sapiens, UniProt Q14671 828-1176, N899R;Y900R)
# Method in brief: as §1
# PUM1 PUF domain R6-VWR = target: T1, PUM1 PUF domain R6-VWR (Homo sapiens, UniProt Q14671 828-1176, N1043V;Y1044W;Q1047R)
# T1 sequence: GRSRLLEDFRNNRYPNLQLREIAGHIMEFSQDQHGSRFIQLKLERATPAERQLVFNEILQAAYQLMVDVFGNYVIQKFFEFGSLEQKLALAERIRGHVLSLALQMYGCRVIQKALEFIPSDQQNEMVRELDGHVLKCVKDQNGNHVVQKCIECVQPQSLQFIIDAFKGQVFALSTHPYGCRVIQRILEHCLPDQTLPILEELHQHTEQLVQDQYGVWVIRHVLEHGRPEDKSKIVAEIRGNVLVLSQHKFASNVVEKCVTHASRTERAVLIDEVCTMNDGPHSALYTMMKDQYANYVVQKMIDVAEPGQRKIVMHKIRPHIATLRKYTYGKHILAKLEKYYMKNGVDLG
# Method in brief: as §1
# PUM1 PUF domain R1-FGR = PUM1 PUF domain R1-FGR (Homo sapiens, UniProt Q14671 828-1176, S863F;R864G;Q867R)
# Chain of PUM1 PUF domain R1-FGR (Q14671 828-1176 S863F/R864G/Q867R): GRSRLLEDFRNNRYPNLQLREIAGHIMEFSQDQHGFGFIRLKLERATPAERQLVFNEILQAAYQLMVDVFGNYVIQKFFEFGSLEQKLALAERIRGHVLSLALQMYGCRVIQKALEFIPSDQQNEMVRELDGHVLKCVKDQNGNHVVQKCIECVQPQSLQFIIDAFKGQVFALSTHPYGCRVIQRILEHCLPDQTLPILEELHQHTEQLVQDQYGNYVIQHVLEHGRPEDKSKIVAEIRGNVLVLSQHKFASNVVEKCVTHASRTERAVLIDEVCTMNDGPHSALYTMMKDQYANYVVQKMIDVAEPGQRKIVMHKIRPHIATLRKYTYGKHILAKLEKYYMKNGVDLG
# Method in brief: as §1
# PUM1 PUF domain R7-RVQ = PUM1 PUF domain R7-RVQ (Homo sapiens, UniProt Q14671 828-1176, S1079R;N1080V;E1083Q)
# Method in brief: as §1
# PUM1 PUF domain R8-HFR = PUM1 PUF domain R8-HFR (Homo sapiens, UniProt Q14671 828-1176, N1122H;Y1123F;Q1126R)
# Method in brief: as §1
# PUM1 PUF domain R4-SPT = PUM1 PUF domain R4-SPT (Homo sapiens, UniProt Q14671 828-1176, N971S;H972P;Q975T)
# Method in brief: as §1
# PUM1 PUF domain R5-FHM = PUM1 PUF domain R5-FHM (Homo sapiens, UniProt Q14671 828-1176, C1007F;R1008H;Q1011M)
# Chain of PUM1 PUF domain R5-FHM (Q14671 828-1176 C1007F/R1008H/Q1011M): as the sequence (Q14671 828-1176 S863F/R864G/Q867R) above, with F36S, G37R, R40Q, C180F, R181H, Q184M counted along it
# Method in brief: as §1
# PUM1 PUF domain R6-MYR = target: T2, PUM1 PUF domain R6-MYR (Homo sapiens, UniProt Q14671 828-1176, N1043M;Q1047R)
# T2 sequence: T1 sequence with V216M, W217Y
# Method in brief: as §1
# PUM1 PUF domain R3-FWA = PUM1 PUF domain R3-FWA (Homo sapiens, UniProt Q14671 828-1176, C935F;R936W;Q939A)
# Method in brief: as §1
# PUM1 PUF domain R3-KRG = PUM1 PUF domain R3-KRG (Homo sapiens, UniProt Q14671 828-1176, C935K;Q939G)
# Method in brief: as §1
# PUM1 PUF domain R4-CYG = PUM1 PUF domain R4-CYG (Homo sapiens, UniProt Q14671 828-1176, N971C;H972Y;Q975G)
# Method in brief: as §1
# PUM1 PUF domain R6-DWV = target: T3, PUM1 PUF domain R6-DWV (Homo sapiens, UniProt Q14671 828-1176, N1043D;Y1044W;Q1047V)
# T3 sequence: T1 sequence with V216D, R220V
# Method in brief: as §1
# PUM1 PUF domain R3-YFA = PUM1 PUF domain R3-YFA (Homo sapiens, UniProt Q14671 828-1176, C935Y;R936F;Q939A)
# Method in brief: as §1
# PUM1 PUF domain R3-YRL = PUM1 PUF domain R3-YRL (Homo sapiens, UniProt Q14671 828-1176, C935Y;Q939L)
# Method in brief: as §1
# PUM1 PUF domain R5-FRY = PUM1 PUF domain R5-FRY (Homo sapiens, UniProt Q14671 828-1176, C1007F;Q1011Y)
# Chain of PUM1 PUF domain R5-FRY (Q14671 828-1176 C1007F/Q1011Y): as the sequence (Q14671 828-1176 S863F/R864G/Q867R) above, with F36S, G37R, R40Q, C180F, Q184Y counted along it
# Method in brief: as §1
# PUM1 PUF domain R5-FHE = PUM1 PUF domain R5-FHE (Homo sapiens, UniProt Q14671 828-1176, C1007F;R1008H;Q1011E)
# Chain of PUM1 PUF domain R5-FHE (Q14671 828-1176 C1007F/R1008H/Q1011E): as the sequence (Q14671 828-1176 S863F/R864G/Q867R) above, with F36S, G37R, R40Q, C180F, R181H, Q184E counted along it
# Method in brief: as §1
# PUM1 PUF domain R3-RGR = PUM1 PUF domain R3-RGR (Homo sapiens, UniProt Q14671 828-1176, C935R;R936G;Q939R)
# Chain of PUM1 PUF domain R3-RGR (Q14671 828-1176 C935R/R936G/Q939R): as the sequence (Q14671 828-1176 S863F/R864G/Q867R) above, with F36S, G37R, R40Q, C108R, R109G, Q112R counted along it
# Method in brief: as §1
sequence,measurement,setting,value
GGCUAGAACUAGUGGAUCCCCCGGCGCCCGGCGGCUCGAGCCCGGGUAAGUGUUAAUAGUCUGCAUGCCGCCGGGCGCCAUGCCUGCAGGUCGACUCUAGAAAACAUG,binding signal,PUM1 PUF domain R5-HLK,3.05 log2 enrichment (interaction score)
same,binding signal,PUM1 PUF domain R5-RAA,1.06 log2 enrichment (interaction score)
same,binding signal,PUM1 PUF domain R5-NAG,4.83 log2 enrichment (interaction score)
GGCUAGAACUAGUGGAUCCCCCGGCGCCCGGCGGCUCGAGCCCGGGUAAGUGUAAAGAGUCUGCAUGCCGCCGGGCGCCAUGCCUGCAGGUCGACUCUAGAAAACAUG,binding signal,PUM1 PUF domain R2-RRQ,3.28 log2 enrichment (interaction score)
GGCUAGAACUAGUGGAUCCCCCGGCGCCCGGCGGCUCGAGCCCGGGUAAGUGAAAAUAGUCUGCAUGCCGCCGGGCGCCAUGCCUGCAGGUCGACUCUAGAAAACAUG,binding signal,PUM1 PUF domain R6-VWR,3.34 log2 enrichment (interaction score)
GGCUAGAACUAGUGGAUCCCCCGGCGCCCGGCGGCUCGAGCCCGGGUAAGUGUAAAUCGUCUGCAUGCCGCCGGGCGCCAUGCCUGCAGGUCGACUCUAGAAAACAUG,binding signal,PUM1 PUF domain R1-FGR,0.54 log2 enrichment (interaction score)
GGCUAGAACUAGUGGAUCCCCCGGCGCCCGGCGGCUCGAGCCCGGGUAAGUGUAAAUUGUCUGCAUGCCGCCGGGCGCCAUGCCUGCAGGUCGACUCUAGAAAACAUG,binding signal,PUM1 PUF domain R1-FGR,3.11 log2 enrichment (interaction score)
GGCUAGAACUAGUGGAUCCCCCGGCGCCCGGCGGCUCGAGCCCGGGUAAGUCUAAAUAGUCUGCAUGCCGCCGGGCGCCAUGCCUGCAGGUCGACUCUAGAAAACAUG,binding signal,PUM1 PUF domain R7-RVQ,1.92 log2 enrichment (interaction score)
GGCUAGAACUAGUGGAUCCCCCGGCGCCCGGCGGCUCGAGCCCGGGUAAGCGUAAAUAGUCUGCAUGCCGCCGGGCGCCAUGCCUGCAGGUCGACUCUAGAAAACAUG,binding signal,PUM1 PUF domain R8-HFR,4.92 log2 enrichment (interaction score)
GGCUAGAACUAGUGGAUCCCCCGGCGCCCGGCGGCUCGAGCCCGGGUAAGUGUACAUAGUCUGCAUGCCGCCGGGCGCCAUGCCUGCAGGUCGACUCUAGAAAACAUG,binding signal,PUM1 PUF domain R4-SPT,1.24 log2 enrichment (interaction score)
GGCUAGAACUAGUGGAUCCCCCGGCGCCCGGCGGCUCGAGCCCGGGUAAGUGUGAAUAGUCUGCAUGCCGCCGGGCGCCAUGCCUGCAGGUCGACUCUAGAAAACAUG,binding signal,PUM1 PUF domain R5-FHM,5.31 log2 enrichment (interaction score)
GGCUAGAACUAGUGGAUCCCCCGGCGCCCGGCGGCUCGAGCCCGGGUAAGUGCAAAUAGUCUGCAUGCCGCCGGGCGCCAUGCCUGCAGGUCGACUCUAGAAAACAUG,binding signal,PUM1 PUF domain R6-MYR,2.56 log2 enrichment (interaction score)
GGCUAGAACUAGUGGAUCCCCCGGCGCCCGGCGGCUCGAGCCCGGGUAAGUUUAAAUAGUCUGCAUGCCGCCGGGCGCCAUGCCUGCAGGUCGACUCUAGAAAACAUG,binding signal,PUM1 PUF domain R7-RVQ,3.81 log2 enrichment (interaction score)
GGCUAGAACUAGUGGAUCCCCCGGCGCCCGGCGGCUCGAGCCCGGGUAAGUGUAAAUAGUCUGCAUGCCGCCGGGCGCCAUGCCUGCAGGUCGACUCUAGAAAACAUG,binding signal,PUM1 PUF domain R3-FWA,4.55 log2 enrichment (interaction score)
same,binding signal,PUM1 PUF domain R3-KRG,2.15 log2 enrichment (interaction score)
same,binding signal,PUM1 PUF domain R4-CYG,7.43 log2 enrichment (interaction score)
same,binding signal,PUM1 PUF domain R6-MYR,6.42 log2 enrichment (interaction score)
same,binding signal,PUM1 PUF domain R4-SPT,3.95 log2 enrichment (interaction score)
same,binding signal,PUM1 PUF domain R6-VWR,5.89 log2 enrichment (interaction score)
same,binding signal,PUM1 PUF domain R6-DWV,2.46 log2 enrichment (interaction score)
same,binding signal,PUM1 PUF domain R3-YFA,4.33 log2 enrichment (interaction score)
same,binding signal,PUM1 PUF domain R3-YRL,2.11 log2 enrichment (interaction score)
GGCUAGAACUAGUGGAUCCCCCGGCGCCCGGCGGCUCGAGCCCGGGUAAGUGUCAAUAGUCUGCAUGCCGCCGGGCGCCAUGCCUGCAGGUCGACUCUAGAAAACAUG,binding signal,PUM1 PUF domain R5-FRY,2.31 log2 enrichment (interaction score)
same,binding signal,PUM1 PUF domain R5-FHE,4.41 log2 enrichment (interaction score)
same,binding signal,PUM1 PUF domain R5-RAA,2.68 log2 enrichment (interaction score)
GGCUAGAACUAGUGGAUCCCCCGGCGCCCGGCGGCUCGAGCCCGGGUAAGUGUAAUUAGUCUGCAUGCCGCCGGGCGCCAUGCCUGCAGGUCGACUCUAGAAAACAUG,binding signal,PUM1 PUF domain R3-FWA,5.26 log2 enrichment (interaction score)
same,binding signal,PUM1 PUF domain R3-KRG,2.07 log2 enrichment (interaction score)
same,binding signal,PUM1 PUF domain R3-RGR,2.38 log2 enrichment (interaction score)
